HPGD inh = qHTS Assay for Inhibitors of HPGD (15-Hydroxyprostaglandin Dehydrogenase). purified HPGD, NADH fluorescence kinetic, PGE2 substrate. Potency, µM, inactives show top-dose activity change, negative = inhibition, usual class: inhibitors. hit rate 4.3% among 150,000; also: potency is read from the fitted curve at half-maximal effect
Target sequence (P15428 whole entry, looked up): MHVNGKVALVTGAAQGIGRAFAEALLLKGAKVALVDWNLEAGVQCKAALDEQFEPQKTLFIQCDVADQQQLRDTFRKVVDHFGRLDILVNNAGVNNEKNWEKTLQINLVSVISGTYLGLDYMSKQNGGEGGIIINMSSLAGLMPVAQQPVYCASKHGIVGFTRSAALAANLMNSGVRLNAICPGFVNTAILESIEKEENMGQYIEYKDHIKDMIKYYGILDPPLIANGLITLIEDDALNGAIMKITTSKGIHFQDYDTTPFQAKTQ
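NADH formation kinetics: reaction with 30 uM PGE2 and 1 mM NAD+ (final), 20 nM enzyme, Tris-HCl pH 8 with Tween 20, after 15 min compound preincubation at room temperature. Fluorescence change, last versus first of five reads.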
ALDH1A1 block = qHTS Assay for Inhibitors of Aldehyde Dehydrogenase 1 (ALDH1A1) | Aldehyde dehydrogenase 1A1 (Homo sapiens), P00352 | Purified ALDH1A1, NADH fluorescence, propionaldehyde substrate | Potency, µM (doses to about 75.3 µM), without a hit: top-dose activity, negative = inhibition, usual class: inhibitors | hit rate 7.3% among 220,000;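 also: potency is read from the fitted curve at half-maximal effect; plate controls were no enzyme wells and a reference inhibitor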
PNC inhibitor = High Content Assay for Compounds that inhibit the Assembly of the Perinucleolar Compartment | PC3M PTB-GFP, PNC prevalence imaging, 16 h; active compounds read low | activity change (PNC), negative = inhibition, % at 10 µM | hit rate 3.1% among 140,000 | AID 2417, 2010;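 active = readout at or below -70, meaning at least 70% loss of cells showing the perinucleolar compartment, a nuclear body marking cancer cells; inconclusive = readout between -30 and a set limit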;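 also: plate controls were DMSO wells for no effect and camptothecin positive control wells for full effect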
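Compounds are pinned in duplicate onto adhered PC3M cells stably expressing GFP-tagged PTB and incubated 16 h at 37 C. Cells are then fixed, nuclei stained with Hoechst, and PNC-positive cells counted.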
Numbers without * were called inactive; u = inconclusive; x = no result given; [ ] = another dose, or the depositor's remark. Most compounds without a hit are left out; they make up all but 11% or so of the library. Unless noted, calls follow the shape of the dose curve; as a rule, active = well fitted inhibition curve with a large enough effect (not every such curve was filed as active); inconclusive = small, poorly fitted or top-dose-only effect, or another doubt; inactive = no such curve, though single readings can be large or run the other way. Unless noted, % is scaled to controls: 0 for no effect and ±100 for the full control effect.

SMILES	HPGD inh	ALDH1A1 block	PNC inhibitor
CCN(CC)CCc1c(C)[nH]c(C(=O)OCc2ccccc2)c1C	-3.0%	20µM*	u
Cc1ccc(-c2csc(NC(=O)c3ccc(-c4ccccc4)cc3)n2)o1	u	20µM*	-7.1
COc1cc(C(=O)Nc2ccc(S(=O)(=O)N3CCc4ccccc43)cc2)cc(OC)c1OC	-3.3%	u	34.1
Cc1ccc(NC(=O)CN2CCN(CCN=CC3=C(O)CC(c4ccc(C)cc4)CC3=O)CC2)cc1 (configuration not stated)	x	4.2%	x
O=c1cc(-c2ccccc2)nc2nc(SCc3ccccc3)[nH]n12	-16.0%	6.9%	u
CCOC(=O)C1=C(CC)OC(N)=C(C#N)C1c1ccc(OC)cc1OC (configuration not stated)	-16.3%	-10.6%	16.3
COc1ccc(S(=O)(=O)NC(C)CCc2ccccc2)cc1 (configuration not stated)	x	0.631µM*	x
Cn1c2ccccc2n2c(=O)c(Cl)c(-c3ccccc3)c(C#N)c12	-2.6%	u	-11.9
COc1cccc(Nc2ncc3nc(CCc4ccccc4)c(=O)n(C4CC4)c3n2)c1	-5.2%	-1.4%	x
CCCn1c(C)nc2c(NCCOC)nc(C)nc21	0.5%	2.7%	x
CCN(CC)CCN1C(=O)C(O)=C(C(=O)c2cc3ccccc3o2)C1c1cccnc1 (configuration not stated)	-6.8%	-7.9%	-26.6
O=C(Nc1ccnc(-c2ccncc2)n1)C1CC1	x	10.8%	x
Cc1cc(N(C(=O)c2ccco2)C(C(=O)NC2CCCCC2)c2ccccc2)ccc1-n1cnnn1 (configuration not stated)	-6.1%	-2.7%	-6.1
CC(=O)N1c2ccccc2C(=O)C1N1CCCCC1 (configuration not stated)	-16.7%	28.2µM*	u
CCOC(=O)Cc1nnc(NC(=O)C2CCCCC2)s1	x	-8.7%	x
Cc1ccc(N/C=C(\C#N)S(=O)(=O)c2ccccc2)cc1	x	7.3%	x
CC(C)(C)NC(=O)C(c1cccnc1)N(C(=O)c1csnn1)c1ccccc1 (configuration not stated)	x	10.3%	x
Cc1cc(C)nc(NC(=O)c2ccc(C)c([N+](=O)[O-])c2)n1	6.3%	5.9%	u
CN(C)c1ccc2c(c1)OC(N)=C(C#N)C2c1cccc(F)c1 (configuration not stated)	-21.8%	-15.1%	-85.0*
CSCC[C@@H]1NC(=O)C/C=C\[C@@H](C)COC(=O)[C@@H](CCSC)NC(=O)C/C=C\[C@@H](C)COC1=O	x	-4.8%[13.5 µM]	x
C[C@@H](SCc1ccccc1)C(=O)O	-4.6%	4.2%[13.5 µM]	x
COc1ccc(N2CCN(C(=O)C(C)(C)Oc3ccc(Cl)cc3)CC2)cc1	-14.2%	10µM*	u
Cc1cc(/C=C2\SC(N)=NC2=O)c(C)n1-c1ccccc1	-13.3%	u	-1.7
CC(=O)Nc1ccc(-c2c(C)cc3oc(=O)cc(-c4ccccc4)c3c2C)cc1	-22.5%	u	x
O=C(COC(=O)CNC(=O)C1CCCCC1)Nc1ccc(Cl)cc1F	x	-2.3%	x
SMILES	HPGD inh	ALDH1A1 block	PNC inhibitor
CCN(Cc1ccccc1)c1ccc(/C=N/N2CCOCC2)cc1	-15.9%	2.24µM*	83.7
CCOC(=O)CN1C(=O)C(Sc2n[nH]c(-c3ccc(C)cc3)n2)CCc2ccccc21 (configuration not stated)	-4.0%	3.1%	69.7
Cc1c(C(=O)O)c(O)cc2c1C(=O)c1c(O)c([C@H]3O[C@H](CO)[C@@H](O)[C@H](O)[C@H]3O)c(O)c(O)c1C2=O	17.8µM*	11.2µM*	x
Cc1ccc(-n2cc(-c3ccccc3)c3c(N4CCN(C)CC4)ncnc32)cc1	x	3.0%	x
Cc1ccc(SCc2cn3cccnc3n2)cc1	u	u	-28.5
O=C(Nc1ccc(Cl)cc1)Nc1nnc(SCc2ccc(Cl)cc2)s1	-3.1%	7.2%	-110.8*
COc1ccccc1CNc1ccc(N2CCCCC2)cc1	-18.3%	u	u
O=C(CCC1CCCN(C(=O)Cn2cnnn2)C1)NCc1ccccc1F (configuration not stated)	x	-3.3%	x
CCOC(=O)C(=O)/C(=C\N(C)C)c1onc(-c2ccccc2)c1C(=O)OC	-11.5%	u	22.0
COc1ccccc1/C=C/C(=O)NCC(=O)N1CCC(N(C)C2CCCC2)CC1	x	-17.8%	x
COc1ccc(OC)c(CN2CCN(C(=O)c3cccs3)CC2)c1	-7.1%	-16.2%	-27.5
CC(=O)Oc1ccc(N2C(=O)C3C4C=CC(O4)C3C2=O)cc1 (configuration not stated)	31.6µM*	0.447µM*	3.1
Cc1cc(C(=O)OCC(=O)Nc2cccnc2Cl)c2ccccc2n1	x	-5.6%	x
Cc1ccccc1-c1cncnc1NC1CCNCC1	-7.2%	1.9%	x
COc1cccc(CNC(=O)CCC2CCCN(C(=O)c3cccc4c(C)c(C)[nH]c34)C2)c1 (configuration not stated)	x	28.2µM*	x
CCn1c(C)cc(C=C2C(=O)c3ccccc3C2=O)c1C	x	11.2µM*	x
Cc1ccc2cc(C(c3nnnn3Cc3ccccc3)N3CCN(c4ccccc4)CC3)c(=O)[nH]c2c1 (configuration not stated)	-8.7%	25.1µM*	-1.7
COc1ccc(N2CC(O)=C(c3nc(C)cs3)C2=N)cc1	-11.7%	20µM*	2.8
COC(CNC(=O)c1cc(Sc2nnc(C)s2)nc2ccccc12)OC	u	u	8.6
O=C(N/N=C/c1cccc(C(F)(F)F)c1)C1CCN(c2ncc(C(F)(F)F)cc2Cl)CC1	-10.0%	32.2%	41.3
CC(=O)c1nccs1	-8.7%	u	x
CCOC(=O)c1ccc(N2CSC3=C(C#N)C(c4ccc(OC)cc4OC)CC(=O)N3C2)cc1 (configuration not stated)	-9.1%	14.1µM*	-17.8
COc1ccc(S(=O)(=O)N2CCCCCC2)cc1N(C)S(=O)(=O)c1ccc(C)cc1	x	u	3.2
Cc1ccc(NC2=C/C(=N\S(=O)(=O)c3cccs3)c3ccccc3C2=O)c(C)c1	-11.7%	-15.3%	-22.4
COC(=O)CN1C(=S)N(Cc2ccccc2)C(=O)C1CC(=O)Nc1ccc(Br)cc1 (configuration not stated)	-7.4%	-4.1%	67.4
SMILES	HPGD inh	ALDH1A1 block	PNC inhibitor
COc1ccc(-n2nc(C(=O)NCC(=O)Nc3ccccn3)c3ccccc3c2=O)cc1Cl	u	u	27.0
Cc1ccc(N=N/C(=C\O)C(=O)c2ccc(Cl)cc2)cc1	x	12.6µM*	x
CCn1c(N2CCN(CC(=O)c3c[nH]c4ccccc34)CC2)nc2c1c(=O)[nH]c(=O)n2C	-12.0%	22.4µM*	10.1
Cc1cccc(/C=N/NC(=O)Cn2nnnc2N)n1	x	2.1%	x
CC(C)c1ccccc1NC(=O)CCc1nc2ccccc2s1	-17.2%	-5.3%	-22.9
CC(/C=N/NC(=O)CSc1nnc(SCc2ccccc2)s1)=C\c1ccco1	-15.8%	u	46.6

Compound activity from PubChem.
